Records with an inconclusive call do not appear. Unmarked numbers belong to inactive results. The call rests on the fitted dose curve; in most records, active means well fitted activation curve with a large enough effect; inconclusive means small, poorly fitted or top-dose-only effect; inactive means flat fitted curve, though single readings scatter.
assay: qHTS for Inhibitors of Cell Surface uPA Generation: FP59 Counterscreen for Cherry-picked Compounds; conditions: FP59 anthrax toxin cytotoxicity counterscreen, cells; series mostly up to 115 µM; activity (protection from FP59): at the top concentration; further: 0% is about no effect

Row | SMILES | activity (protection from FP59) [%]
1 | Clc1ccc(C2=NN=C3COc4ccccc4N3C2)cc1 | -1.23
2 | COc1ccc(C[C@@H]2OC3(C=CC(=O)C=C3)O[C@H]2Cc2ccc(OC)cc2)cc1 | -1.61
3 | NC(=O)CC(NC(=O)Cc1cccc2ccccc12)c1ccc(N2CCN(c3ccccc3)CC2)c([N+](=O)[O-])c1 (centres undefined) | -0.718
4 | COc1ccccc1NNC(=O)C(O)(c1ccccc1OC)c1ccccc1OC | -1.17
5 | Cc1ccc2[nH]c(CN3CCN(C)C(CCO)C3)c(C)c2c1 (centres undefined) | -1.44
6 | O=C(NNC(=O)c1cccnc1)c1ccncc1 | -1.3
7 | CCC(=O)Nc1nc(-c2cc([N+](=O)[O-])cs2)cs1 | -1.47
8 | O=S(=O)(NCC(c1cccnc1)N1CCOCC1)c1ccccc1 (centres undefined) | -1.32
9 | COc1ccc(N(CN2C(=O)c3ccccc3C2=O)C(=O)C(C)C)cc1 | 0.575
10 | COc1ccccc1NC(=O)COc1ccc(C(=O)NCc2ccccc2)cc1OC | 0.667
11 | c1csc(CN2CCOCC2)c1 | -1.39
12 | Cc1ccc(S(=O)(=O)N2CCOCC2)cc1NC(=O)CSc1nc(N)cc(N)n1 | -1.25
13 | COc1ccc(NS(=O)(=O)c2cc3c(cc2C)NC(=O)CO3)c(OC)c1 | -1.42
14 | Cc1cccc(C(=O)NC2CCN(CC(=O)N3CCOCC3)CC2)c1 | -1.38
15 | Cc1cc(OC(C)C(=O)NCc2ccccn2)c2c(C)cc(=O)oc2c1 (centres undefined) | -1.49
16 | CC(=O)c1ccc(N2CCN(C(=S)NCc3ccco3)CC2)cc1 | -1.24
17 | COC(=O)C1C(=O)c2c([nH]c(C(=O)OC3CCCCC3)c2C)CC1C (centres undefined) | -1.42
18 | Cc1[nH]c2ccccc2c1C(=O)COC(=O)c1cccc(S(=O)(=O)N2CCCCC2)c1 | 0.844
19 | O=C(N/N=C/c1cccs1)c1ccco1 | -1.33
20 | O=C(Nc1cccc(-c2nn[nH]n2)c1)c1ccc(Cl)s1 | -1.63
21 | COC(=O)[C@]1(Cc2ccccc2)N[C@H](CN(C)C(=O)c2ccccc2)[C@@H]2C(=O)N(Cc3ccccc3)C(=O)[C@@H]21 | 1.81
22 | O=C(CSc1ccc([N+](=O)[O-])cn1)Nc1nccs1 | -1.54
23 | CCN(CC)CCCn1c2c(c(SCC(=O)Nc3cccc4ccccc34)nc1=O)CCC2 | -1.61
24 | CN(CCO)c1ccc(C(C(=O)c2ccccc2)c2ccc(N(C)CCO)cc2)cc1 | 0.252

Source: PubChem BioAssay AID720517 (National Center for Advancing Translational Sciences (NCATS), 2013)
